Rows were chosen to be rich in hits. Some 3.9% of all compounds tested hit in one or more screens of this group.
SUMO HTRF inh – blocks human SUMOylation mediated by UBC9; P63279; HTRF SUMOylation assay, SAE1/SAE2 + UBC9, in vitro; inhibition, % at 35 µM; hit rate 0.36% among 290,000; AID 2006; in the data active = inhibition above about 50%, passing the limit was not always enough
Target sequence (P63279 whole entry, looked up): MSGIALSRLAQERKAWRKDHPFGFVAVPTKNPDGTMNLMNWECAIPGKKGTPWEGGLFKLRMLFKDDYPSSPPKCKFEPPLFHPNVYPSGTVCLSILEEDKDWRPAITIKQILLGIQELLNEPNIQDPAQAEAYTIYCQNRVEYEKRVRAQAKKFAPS
NTR1 agonist – agonists of human neurotensin receptor NTR1; P30989; NTR1-U2OS beta-arrestin-GFP spot imaging, agonist mode; activation, % at 20 µM; hit rate 0.17% among 330,000;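 active = activation at or above 40% of the spot to cytoplasm intensity ratio, with at least 20 cells analyzed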
ALR inh – blocks human ALR sulfhydryl oxidase activity | P55789 | AID 485317 | hit rate 3.8% among 290,000 | purified ALR, DTT oxidation, H2O2 HRP-luminol luminescence | inhibition, % (no concentration beside the values);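 active = mean replicate inhibition above about 79%, with every replicate also reaching it, limit read from the data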
Target sequence (P55789 whole entry, looked up): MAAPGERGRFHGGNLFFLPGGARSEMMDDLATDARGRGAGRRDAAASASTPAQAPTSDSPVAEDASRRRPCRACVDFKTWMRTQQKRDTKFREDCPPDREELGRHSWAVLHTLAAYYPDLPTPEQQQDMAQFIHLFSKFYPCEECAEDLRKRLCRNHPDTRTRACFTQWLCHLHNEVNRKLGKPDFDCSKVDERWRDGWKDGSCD
Cardio protect – protects H9c2 cardiomyocytes from peroxide injury | H2O2 injury protection, ATPLite, 2 h | protection from H2O2 cell death, % at 20 µM | hit rate 0.63% among 360,000 | AID 588492;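 active = compounds giving at least 50% protection of heart cells from peroxide-induced death in the single-dose screen, raw or plate-pattern-corrected value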
Large screens that a line does not name were inactive.

O=C(O)CCC(=O)/C=C/c1ccccc1	none
O=C(Cc1noc2ccccc12)Nc1ccc(Cl)cc1	none
COC(=O)c1cccc(NC(=O)CSc2nncn2-c2ccccn2)c1	none
Cc1ccc(C)c(S(=O)(=O)Nc2ccc(C(=O)NCCCN3CCOCC3)cc2)c1	none (no result: SUMO HTRF inh)
O=c1nc(N/N=C/c2c[nH]c3ccccc23)cn[nH]1	none
Cc1[nH]n(-c2ccccc2)c(=O)c1Sc1ccc(Cl)cc1	none
O=C(CSc1nccc(=O)[nH]1)N1CCN(c2ccccc2)CC1	ALR inh 92.5
O=c1cc(CSc2ccccc2)[nH]c2ccccc12	none
O=C(Nc1nc(-c2ccccn2)cs1)c1cc2ccccc2o1	none
CCN=c1scc(-c2ccc3c(c2)NC(=O)CO3)n1N=C1CCCC1	ALR inh 90.6
COC(=O)[C@@H](Cc1c[nH]c2ccccc12)NCc1cccc(B(O)O)c1	none (no result: SUMO HTRF inh, NTR1 agonist, ALR inh)
CN(CCO)c1ccc(C=NNc2ccc([N+](=O)[O-])cc2S(=O)(=O)Nc2ccccc2C(=O)O)cc1	ALR inh 99 (no result: SUMO HTRF inh)
COc1cc(/C=C/C(=O)O)cc(S(=O)(=O)NNC(=O)c2ccc3c(c2)OCO3)c1OC	ALR inh 90 (no result: SUMO HTRF inh)
CC(C)(C)CC(=O)Nc1ccc(Nc2ccccc2)cc1	ALR inh 99
Cc1c(C(=O)NCCSCc2ccc(Cl)cc2Cl)cccc1[N+](=O)[O-]	none
CCCCNc1c(-c2ccc(OC)c(SC(C)CC)c2)nc2ccc(Cl)cn12 (configuration not stated)	none (no result: SUMO HTRF inh)
C[C@@H](NC(=O)c1nc[nH]c1C(=O)NCC(=O)OCc1ccccc1)c1ccccc1	Cardio protect 92.4 (no result: ALR inh)
Cc1ccc(-n2[nH]c(C)c(C=Nc3ccc4[nH]c(=O)[nH]c4c3)c2=O)cc1	none
Cc1ccccc1OC(=O)n1c(=S)oc2cc(Cl)ccc21	ALR inh 83.1 (no result: NTR1 agonist)
Cc1cc(C(=O)CSc2cccc[n+]2[O-])c(C)n1-c1ccccc1	none
CCN(CC)c1ccc(C2C3CCCCC3(O)CCN2CC(=O)N2CCCCC2)cc1 (configuration not stated)	ALR inh 99
O=C(Nc1cccc(C(F)(F)F)c1)c1cccnc1	none
CN1CCN(/N=C/c2ccc(Br)cc2)CC1	none
COc1cc(/C=N/NC(=O)C2(O)c3ccccc3-c3ccccc32)ccc1O	ALR inh 99
CC1CN(C(=O)N2c3ccccc3Sc3ccccc32)CC(C)O1 (configuration not stated)	ALR inh 99
COc1ccc(/C=N\Nc2ccc([N+](=O)[O-])cc2[N+](=O)[O-])c(C(=O)O)c1OC	ALR inh 98
CCOC(=O)c1c2c3c(c(Cl)ccc3[nH]c1=O)C(=O)c1ccccc1-2	Cardio protect 60 (no result: ALR inh)
CC(=O)NNC(=O)c1cc2sccc2s1	none (no result: ALR inh)
COc1ccc(CNC(=O)c2cccc3c(-c4cccc(C(N)=O)c4)coc23)cc1OC	none (no result: SUMO HTRF inh, NTR1 agonist, ALR inh)
N#Cc1c(-c2ccccc2)nc(SCC(=O)Nc2ccccc2F)[nH]c1=O	ALR inh 99 (no result: NTR1 agonist)
CC(C)C[C@H](NC(=O)c1[nH]cnc1C(=O)N[C@@H](Cc1ccccc1)C(=O)OCc1ccccc1)C(=O)OCc1ccccc1	none
CCOC(=O)C1=C(N)Oc2cc(O)ccc2C1c1cccc([N+](=O)[O-])c1 (configuration not stated)	ALR inh 84.9
O=C(c1cc(-c2ccc3c(c2)OCO3)on1)N1CCN(c2ccccc2)CC1	none
O=C(N/N=C/c1cn[nH]c1-c1ccc(Cl)cc1)c1ccc([N+](=O)[O-])cc1	none
COc1ccc(C(=O)Nc2ccccn2)cc1S(=O)(=O)N1CCOCC1	none
COc1cc(/C=N/Nc2ccc(C(F)(F)F)cn2)ccc1O	ALR inh 99
N#C/C(=C\C=C\c1ccccc1[N+](=O)[O-])C(=O)NC1CCCCC1	ALR inh 99
Cc1ccc(NC(=O)CSCC#N)cc1	ALR inh 99
O=C(O)/C=C/c1ccc([N+](=O)[O-])o1	none
COc1cc(C)ccc1Oc1nc(-c2ccccc2O)nc2ccccc12	none
O=C(c1cccc(F)c1)N1CCN=C1SCc1cccnc1	ALR inh 99.8
COc1ccccc1NC(=O)C1=C(C)Nc2nnnn2C1c1ccccn1 (configuration not stated)	none
Cc1ccccc1CC1(CO)CCCN(Cc2ccccc2Cl)C1 (configuration not stated)	none (no result: ALR inh)
O=C(Nc1ccccc1)c1ccc2nc(-c3ccco3)c(-c3ccco3)nc2c1	none (no result: SUMO HTRF inh)
Cn1c(SCC(=O)c2ccccc2)ncc(C(=O)Nc2ccccc2)c1=O	ALR inh 97.9 (no result: SUMO HTRF inh)
COc1cc2nc(CC(C)C)n(NC(=O)c3ccccc3Br)c(=O)c2cc1OC	none
O=C(CSc1nnnn1Cc1ccccc1)NC1CCCCC1	none
Cn1cc(CN2CCc3ccccc3C2)c2ccccc21	none
O=C(O)CCCCN1C(=O)/C(=C\c2ccc(OCc3ccccc3)c(OCc3ccccc3)c2)SC1=S	none
Cc1nnc(SCC(=O)c2ccc(Cl)cc2)n(N)c1=O	ALR inh 99
O=C(O)c1cc(-c2ccccc2Cl)n(-c2ccc(F)cc2)n1	none
Cc1cc(NC(=O)CSc2nc(CCC3CCCC3)nc3ccccc23)no1	ALR inh 97
O=c1c(N2CCOCC2)coc2ccccc12	none
O=c1oc2ccc3ccccc3c2cc1-c1nnc(-c2cccs2)o1	none (no result: ALR inh)
Cc1[nH]c2ccccc2c1SCCNC(=O)c1ccc(Br)o1	ALR inh 78.3
O=C(NC1CCCCC1)c1cc(S(=O)(=O)N2CCCC2)ccc1Cl	none (no result: ALR inh)
NC(=O)C1CCN(C(=O)CN(c2ccc3c(c2)OCCO3)S(=O)(=O)c2ccccc2)CC1	none (no result: SUMO HTRF inh, ALR inh)
Cc1ccccc1NC1=C/C(=N\S(=O)(=O)c2cccs2)c2ccccc2C1=O	SUMO HTRF inh 73.3, NTR1 agonist 40.3
Cc1cc(NC(=O)CSc2nc(-c3ccccc3)c(C#N)c(=O)[nH]2)no1	none (no result: ALR inh)
O=c1c(Cl)cc(Cl)nn1-c1ccccc1	ALR inh 98
Cn1c2ccccc2c2cnn(CC(=O)Nc3ccc(Cl)cc3)c(=O)c21	SUMO HTRF inh 52 (no result: ALR inh)
CC(C)(C)c1cc(-c2n[nH]c(=S)n2-c2ccccc2F)n[nH]1	ALR inh 91
CCc1c(O)nc(SCC(=O)Nc2ccccc2)n(-c2ccccc2C)c1=O	none (no result: SUMO HTRF inh, NTR1 agonist, ALR inh)
COc1ccc(OC)c(NC(=O)CN(c2ccc(C)cc2)S(=O)(=O)c2c(C)noc2C)c1	none
Nc1ccc2nc(C3CCCCC3)[nH]c2c1	ALR inh 99
O=C(/C=C/c1cc(Br)ccc1O)c1ccco1	NTR1 agonist 47.1, ALR inh 96.9
COc1ccc(-c2[nH]c(-c3ccc(Cl)cc3)nc2SCC(=O)Nc2nccs2)cc1	ALR inh 94
CCN(CC)c1ccc(/C=C(\C#N)C(=O)c2ccc(Br)cc2)cc1	none (no result: NTR1 agonist, ALR inh)
Cc1cccc(OCC(=O)N/N=C/c2ccc(N(C)C)cc2)c1	ALR inh 98.4

Bioassay records: PubChem, several laboratories
